Source: PubChem BioAssay
Only some compounds are listed: those with a hit (about 1% of all), similar ones and a draw of the others.
RXFP1 agonist: RXFP1 (human) receptor agonism; actives 0.3% (n = 370,000); Potency, µM (titrated, usually from 57.5 µM), without a hit: top-dose activation, usual class: activators; HEK293T-RXFP1 cAMP TR-FRET, 30 min; response scale: percent of porcine relaxin response, buffer zero; AID 2676; also: potency is read from the fitted curve at half-maximal effect; % is scaled to controls: 0 for no effect and ±100 for the full control effect; nearly all actives have a fitted effect of over 60% in size
Target sequence (Q9HBX9 whole entry, looked up): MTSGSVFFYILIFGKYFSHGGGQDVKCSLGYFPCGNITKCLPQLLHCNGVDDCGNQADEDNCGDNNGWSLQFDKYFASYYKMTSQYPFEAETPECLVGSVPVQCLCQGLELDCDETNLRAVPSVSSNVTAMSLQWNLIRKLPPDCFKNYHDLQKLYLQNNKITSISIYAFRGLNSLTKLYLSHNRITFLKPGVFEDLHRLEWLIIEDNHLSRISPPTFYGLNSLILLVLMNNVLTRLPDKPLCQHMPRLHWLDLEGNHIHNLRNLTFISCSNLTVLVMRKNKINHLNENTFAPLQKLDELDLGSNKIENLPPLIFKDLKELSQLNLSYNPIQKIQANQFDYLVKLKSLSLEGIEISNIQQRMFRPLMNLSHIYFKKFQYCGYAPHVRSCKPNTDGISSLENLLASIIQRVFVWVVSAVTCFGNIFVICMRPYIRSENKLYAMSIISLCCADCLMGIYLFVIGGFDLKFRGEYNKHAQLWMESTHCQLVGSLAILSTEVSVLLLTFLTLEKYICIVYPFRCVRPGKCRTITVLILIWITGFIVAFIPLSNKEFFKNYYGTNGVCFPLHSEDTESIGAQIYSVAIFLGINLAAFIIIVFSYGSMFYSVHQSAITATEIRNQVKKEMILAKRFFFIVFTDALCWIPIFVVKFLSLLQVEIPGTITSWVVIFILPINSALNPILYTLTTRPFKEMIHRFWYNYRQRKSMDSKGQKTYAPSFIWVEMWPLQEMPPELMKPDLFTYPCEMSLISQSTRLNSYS
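Agonist response is measured as cAMP accumulation in an RXFP1-transfected HEK293T line under PDE4 inhibition. Values are scaled between buffer-only and 29 nM porcine relaxin, and EC50s come from standard Hill equation fits.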
RXFP1 antagonist: blocks the human relaxin receptor RXFP1 | activity change, negative = inhibition, % at 57.5 µM | actives 0.59% (n = 350,000) | HEK293-RXFP1, relaxin-stimulated cAMP HTRF, 30 min; stronger effect = lower value;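 active = activity change of -60% or lower, but not beyond a set lower limit; inconclusive = change between -60% and -40%, or beyond the set limit; inactive = change above -40%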; also: % is scaled to controls: 0 for no effect and ±100 for the full control effect
gsp antag: antagonizes gsp, the McCune-Albright syndrome mutation; Potency, µM (doses to about 76.9 µM), inactives show top-dose activity change, negative = inhibition, most hits filed as inhibitors; gsp-mutant cells, cAMP HTRF, 30 min; actives 0.4% (n = 340,000); AID 624288; calls by dose curve; cell line not stated here;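 also: intracellular cAMP measured with PDE inhibitor Ro 20-1724 present during compound exposure; potency is read from the fitted curve at half-maximal effect; % is scaled to controls: 0 for no effect and ±100 for the full control effect; nearly all actives have a fitted effect of over 65% in size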
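Cells in G418 medium, seeded 16-24 h, 37C; buffer exchange to DPBS + 1 mM CaCl2, 0.5 mM MgCl2, 0.05% BSA; cpds in DMSO + […] (300 uM stock), 30 min 37C; HTRF cAMP detection.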
PTHR1 ag: agonists of human PTHR1 parathyroid hormone receptor. AID 743266. Potency, µM (top dose mostly 115 µM), for inactives: top-dose activation, hits mostly activators. HEK293 GP2 PTHR1 cells, GloSensor cAMP luminescence, 1 h. actives 0.075% (n = 410,000); also: potency is read from the fitted curve at half-maximal effect; nearly all actives have a fitted effect of over 55% in size
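HEK-293-derived GP2 cells expressing PTHR1 and a GloSensor cAMP reporter, 3,000/well, plated overnight, given luciferin plus IBMX (each 0.5 mM as added) for 1 h at 37 °C, then compound for 1 h at 37 °C. Luminescence was read after 15 min at room temperature.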
gsp ag: agonists of gsp mutant (McCune-Albright syndrome); actives 0.13% (n = 340,000); gsp mutant cells, cAMP HTRF, 30 min; Potency, µM (highest dose often 76.9 µM), for inactives: top-dose activation (cAMP increase), actives largely listed as activators; active = well fitted activation curve with a large enough effect; inconclusive = small, poorly fitted or top-dose-only effect, or another doubt; inactive = no such curve, though single readings can be large or run the other way; cell line not stated here;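 also: phosphodiesterase inhibitor Ro 20-1724 added with compounds to block cAMP breakdown; potency is read from the fitted curve at half-maximal effect; nearly all actives have a fitted effect of over 60% in size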
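Cells in DMEM/10% FBS with G418 were pretreated with compounds in DMSO plus […] (300 uM stock) for 30 min at 37C. cAMP was measured by HTRF (cAMP-d2 plus anti-cAMP antibody-K) after 30 min at room temperature.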
* hit, by the source's call; i = inactive; ? = inconclusive; · = no result given; [ ] = another dose, or the depositor's remark. Unless noted, calls follow the shape of the dose curve; as a rule, active = well fitted curve in the direction sought with a large enough effect; inconclusive = small, poorly fitted or top-dose-only effect, or another doubt; inactive = no such curve, though single readings can be large; an effect the other way counts as inactive or inconclusive.

SMILES	RXFP1 agonist	RXFP1 antagonist	gsp antag	PTHR1 ag	gsp ag
N#C/C(=N\Nc1ccc(S(=O)(=O)N2CCOCC2)cc1)C(N)=S	0%	-22	-21%	-25%	5%[15.4 µM]
COc1ccc(OC)c(NC(=O)CSc2ncnc3c2cnn3-c2ccccc2Cl)c1	2%	-4	2µM*	-25%	-19%
O=C(Nc1cccc(Cl)c1)Nc1cccc(Cl)c1	1%	-21	35µM*	-26%[57.5 µM]	16%
Cc1cccc(-c2noc(-c3cccnc3NCc3ccco3)n2)c1	-2%	·	·	i	·
CN(C)CCNc1nc2sc3c(c2c(=O)n1-c1ccccc1)CCCCC3	1%	-36	10%	i	6%[15.4 µM]
Cc1ccc(CNC(=O)Cc2c(C)c3c(cc(C)c4c(C)coc43)oc2=O)cc1	-1%	8	·	16µM*	·
Cc1ccc(/C=N/NC(=O)c2nnn(-c3nonc3N)c2-c2ccc3c(c2)OCO3)s1	-1%	-20	40µM*	-20%	37%
COc1ccc(N2C3=C(C(=O)CC(C)(C)C3)C(c3ccccc3OC)C3=C2CC(C)(C)CC3=O)cc1	-1%	-21	28µM*	-14%	?
Clc1cccc(-n2ncc3c(NC4CCCCC4)ncnc32)c1	9%	-70*	·	i	·
CC(NC(=O)c1ccc2c(c1)N(Cc1ccc(Cl)cc1)C(=O)c1ccccc1S2=O)c1ccccc1 (centres undefined)	-1%	·	·	-10%	·
Fc1ccc(C(c2ccc(F)cc2)N2CCN(C/C=C/c3ccccc3)CC2)cc1	3%	-64*	-15%	-25%	·
O=C(C=C=Nc1ccccc1)C(=O)N=C=Cc1ccccc1	-2%	-61*	-12%	-26%	18%[15.4 µM]
COC(=O)c1ccc([C@H]2Nc3ccc(S(=O)(=O)Nc4cccc(C)c4)cc3[C@H]3C=CC[C@H]32)cc1	3%	-70*	·	i	·
O=C(Nc1cccc(Br)c1)c1ccc2nc(N3C(=O)CCC3=O)sc2c1	4%	-13	35µM*	i	-24%
CSc1ccc(CNC(=O)c2ccccc2NC(=O)c2nsc3ccccc23)cc1	?	-37	·	10%	·
COc1ccc(OC)c(NC(=O)Cn2ncc3c2-c2ccccc2OC3)c1	-2%	·	·	15%	·
COc1cccc(C(=O)Oc2ccc(/C=N/NC(=O)c3ccncc3)cc2OC)c1	-2%	-10	-13%	-30%	2%[15.4 µM]
N#Cc1ccc(CN2C(=O)c3ccccc3Sc3ccc(C(=O)OCc4ccco4)cc32)cc1	2%	·	·	0%	·
O=C(NC1CC1)c1cccc(Nc2ccc(-c3ccc4c(c3)OCCO4)nn2)c1	-3%	-19	32µM*	i	-18%
COC(=O)CCN(C)CCC(=O)OC	1%	-7	50µM*	?	7%
CC1(C)OC(=O)Nc2ccc(Br)cc21	·	10	·	·	·
CN(C)c1ccc(/C(=N\O)C(F)(F)F)cc1	0%	-14	40µM*	i	-19%
CC(=C(CCOC(=O)C(C)C)SSC(CCOC(=O)C(C)C)=C(C)N(C=O)Cc1cnc(C)nc1N)N(C=O)Cc1cnc(C)nc1N	·	-10	·	·	·
CN(CC(=O)Nc1cccc2ccccc12)C(=O)/C=C/c1cccs1	0%	16	-7%	i	4%
O=C(CCl)Nc1nc(-c2ccco2)c(-c2ccco2)s1	0%	?	?	-17%	-23%
SMILES	RXFP1 agonist	RXFP1 antagonist	gsp antag	PTHR1 ag	gsp ag
COCCNC(=O)c1cn(C)c2ccc(S(=O)(=O)N(C)C3CCCCC3)cc2c1=O	1%	·	11µM*	19%	-15%
Cc1ccc(C(=O)N(Cc2ccc(N(C)C)cc2)Cc2ccco2)cc1	-1%	-22	·	-23%	·
CCN(CCNCC(O)COCc1ccc(Cl)cc1)c1cccc(C)c1 (centres undefined)	1%	-70*	11%	-9%	7%[15.4 µM]
COC(=O)CCCC(=O)OC	·	·	-4%	-52%	·
CC[N+]1(CC)CCC(=C(c2ccccc2)c2ccccc2)C1C (centres undefined)	·	-6	·	·	·
CC(C)Sc1ncc(Cl)c(C(=O)Nc2ccc(S(=O)(=O)N3CCCCC3)cc2)n1	-1%	·	·	i	·
